Among all 16,000 compounds or so, about 5,100 (32%) were called active. Inconclusive results (about 25%) are left out. The call rests on the fitted dose curve; in most records, active means well fitted curve in the direction sought with a large enough effect; inconclusive means small, poorly fitted or top-dose-only effect, or effect the other way; inactive means no such curve, though single readings can be large or run the other way. The list shows a part of the results. Square brackets hold non-standard residues; d marks the D form. Peptide text beside a SMILES is read from it. * marks the point of attachment. ξ: configuration not given here. Cbz = O=C(OCc1ccccc1)*; PhAc = O=C(Cc1ccccc1)*; OBn = c1ccc(CO*)cc1; ξA = CC(N)C(=O)O
Molecular target: Cytochrome P450 3A4 (Homo sapiens) (UniProt P08684)
Test: Cytochrome panel assay with activity outcomes
Details: recombinant CYP, pro-luciferin dealkylation, luminescence, p450-cyp3a4; series mostly up to 57.1 µM; activity, negative = inhibition: at the top concentration
On the % scale 0 is the no-effect control and ±100 the full control effect.

Chain of Cytochrome P450 3A4 (Homo sapiens) (P08684 whole entry, looked up): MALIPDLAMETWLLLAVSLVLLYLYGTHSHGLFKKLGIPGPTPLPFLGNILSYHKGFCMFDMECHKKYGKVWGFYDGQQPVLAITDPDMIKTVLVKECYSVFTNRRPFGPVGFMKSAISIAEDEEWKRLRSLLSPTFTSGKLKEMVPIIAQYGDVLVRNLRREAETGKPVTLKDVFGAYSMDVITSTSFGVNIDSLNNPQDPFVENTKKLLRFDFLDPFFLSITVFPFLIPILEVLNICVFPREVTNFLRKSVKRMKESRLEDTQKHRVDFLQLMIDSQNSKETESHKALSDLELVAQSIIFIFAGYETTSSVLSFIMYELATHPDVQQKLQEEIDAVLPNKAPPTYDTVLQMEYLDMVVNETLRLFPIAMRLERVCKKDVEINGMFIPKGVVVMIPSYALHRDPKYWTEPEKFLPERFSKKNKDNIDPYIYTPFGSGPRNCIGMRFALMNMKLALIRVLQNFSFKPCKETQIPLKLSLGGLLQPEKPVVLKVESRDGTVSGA

SMILES	AC50	activity, negative = inhibition
Cc1nn(Cc2ccc([N+](=O)[O-])cc2)c(=O)n1-c1cccc(F)c1	–	4.03% (inactive)
NC(=O)CNC(=O)[C@@H]1CC2(CC(c3ccccc3)=NO2)CN1C(=O)c1ccc(Br)cc1 (stereo partly drawn)	–	-5.09% [at 11.4 µM] (inactive)
CN(C)Cc1ccccc1-c1nc(NCc2ccccc2)c2ccccc2n1	12.6 µM (active)	–
Cc1ccc(-c2ccc(/C=N/NC(=S)Nc3ccccc3)o2)cc1[N+](=O)[O-]	7.08 µM (active)	–
O=C(c1cc(C(F)(F)F)cc(C(F)(F)F)c1)N1CCC2(CC1)CN(c1ccccn1)C2	–	-15.9% (inactive)
COC(=O)C(C)Sc1ccc2nnc(-c3ccc(F)cc3)n2n1 (stereo not drawn)	–	-17.6% (inactive)
O=C(Cn1c(C(F)(F)F)nc2ccccc21)c1ccccc1	–	-8.98% (inactive)
NC(N)=N[C@@H]1C(O)[C@H](N=C(N)N)[C@@H](O)C(O)[C@H]1O (stereo partly drawn)	–	12.2% [at 11.4 µM] (inactive)
Cc1nc2cnc(N(C)C)nc2n(C2CC2)c1=O	–	2.85% (inactive)
CCOCCCn1cnc2c([nH]c3cc(OC)ccc32)c1=O	–	-26.5% (inactive)
COc1ccc(C(=O)NCc2ccc(-c3nc4ccccc4s3)cc2)cc1	2.51 µM (active)	–
COc1ccc(Oc2ncc3ncc(=O)n(CCc4ccccc4)c3n2)cc1	1.26 µM (active)	–
C=C(CC1([C@@H](NP(=O)(c2ccccc2)c2ccccc2)[C@H]2C[C@@H]2CCN(C(=O)OCC)S(=O)(=O)c2ccc(C)cc2)CC1)c1ccccc1	1.58 µM (active)	–
CC(=O)Nc1ccc(Nc2ncc([N+](=O)[O-])c(Nc3ccc(NC(C)=O)cc3)n2)cc1	6.31 µM (active)	–
O=C(OCn1nnc2ccccc2c1=O)c1cccnc1	8.91 µM (active)	–
O=C1Nc2ccccc2C1=Nc1ccc(S(=O)(=O)Nc2nccs2)cc1	–	-1.93% [at 11.4 µM] (inactive)
COc1ccc(OC)c(NC(=O)CC(Cc2ccccc2OC)C(=O)O)c1 (stereo not drawn)	–	-5.42% (inactive)
O=C(c1cnccn1)N1CCC2(CCCN(c3ncccn3)C2)CC1	–	-6.92% (inactive)
CC(C)NCCCOc1ccc(Cl)cc1Br	–	6.16% [at 2.29 µM] (inactive)
O=c1[nH][nH]c(C(F)(F)F)c1C=Nc1cccc(Cl)c1	–	-6.64% (inactive)
O=C(Cn1nnc2ccccc21)N1CCCCC1	–	-1.52% (inactive)
CC(=O)c1sc(NC(=O)C(C)C)nc1C	–	-11.3% (inactive)
COc1ccccc1CNc1nc(-c2c(C)noc2C)nc2ccccc12	10 µM (active)	–
Cc1cc(NC(=O)CN2C(=O)NC(C)(c3ccc(OC(F)F)cc3)C2=O)no1 (stereo not drawn)	–	-24.5% (inactive)

SMILES	AC50	activity, negative = inhibition
O=C(c1ccncc1)N1CCC2(CC1)CCN(c1ccccn1)CC2	–	-20.5% (inactive)
Cc1ccc(NC(=O)CCC(=O)NNC(=O)c2ccco2)cc1C	–	-4.43% [at 2.29 µM] (inactive)
O=c1c(-c2ccc(Cl)cc2)nc2cnc(N3CCOCC3)nc2n1C1CC1	–	-0.899% (inactive)
COCCNC(=O)C1CC(c2cccc(OC)c2)=NO1 (stereo not drawn)	–	-28.1% (inactive)
Cc1ccc(C(=O)NC(=S)Nc2cc(C(F)(F)F)ccc2Cl)cc1	–	0.666% (inactive)
CC1CCN(CC(=O)N2c3ccccc3Sc3cc4ccccc4cc32)CC1	3.98 µM (active)	–
O=C(O)CCCC[C@H]1CCSS1	–	19.8% (inactive)
C=CCn1c(SCc2ccccc2)nc2scc(-c3ccc(C)o3)c2c1=O	–	-11.1% (inactive)
CCc1c(C(=O)O)[nH]c2ccc(Br)cc12	–	-8.49% (inactive)
COC(=O)c1ccc(C2C(Oc3ccccc3)C(=O)N2CCc2ccc(OC)c(OC)c2)cc1 (stereo not drawn)	2.82 µM (active)	–
CN(C)c1ccc(-c2nc(-n3ccnc3)c3ccccc3n2)cc1	0.631 µM (active)	–
Cc1cc(C)n(-c2cc(N3CCN(S(=O)(=O)c4ccc(C)c(C)c4)CC3)ccc2[N+](=O)[O-])n1	3.16 µM (active)	–
Cc1ccc(NC(=O)/C(=C/c2cccc([N+](=O)[O-])c2)NC(=O)C2CCCCC2)c(C)c1	1 µM (active)	–
CC(C)C(=O)Cc1ccc2ccccc2n1	–	-6.02% [at 11.4 µM] (inactive)
O=C(Cn1cc(C(F)(F)F)ccc1=O)N1CCN(S(=O)(=O)c2ccccc2)CC1	–	-26.5% [at 11.4 µM] (inactive)
O=C(O)[C@@H]1[C@@H]2C[C@H]([C@@H](Br)[C@H]2N2C(=O)CCC2=O)[C@@H]1C(=O)O	–	2.42% [at 11.4 µM] (inactive)
N#CCCn1c(=O)c(-c2ccc(F)cc2)nc2cnc(Oc3cccc(Cl)c3)nc21	–	-20.7% (inactive)
CC(C)CO/N=C1/[C@H]2O[C@@H]2[C@@H](O)[C@H]2[C@H]1CCn1c(=O)n(C)c(=O)n12	–	-9.68% [at 11.4 µM] (inactive)
CC(=O)OC[C@@H]1O[C@@H](O/N=C2/C[C@@H](O)[C@@H](O)[C@@H]3[C@@H]4C(=O)N(C(C)(C)C)C(=O)[C@H]4CC[C@@H]23)[C@H](OC(C)=O)[C@H](OC(C)=O)[C@@H]1OC(C)=O	–	-3.46% [at 11.4 µM] (inactive)
CCOC(=O)c1ccc(N/C(=N\S(=O)(=O)c2ccccc2C)c2ccccc2)cc1	2 µM (active)	–
COc1ccc(CCNC(=O)COc2ccc(S(=O)(=O)NC3CCCCC3)cc2Cl)cc1	7.08 µM (active)	–
Oc1ccc(CNCc2ccccc2)c2cccnc12	–	-8.41% [at 11.4 µM] (inactive)
CN1CCC(=C2c3ccccc3Sc3ccccc32)CC1	–	27.7% [at 25.6 µM] (inactive)
COc1ccc(-n2c(CNC(=O)c3ccc(S(=O)(=O)N4CCCC4)cc3)n[nH]c2=S)cc1	12.6 µM (active)	–

SMILES	AC50	activity, negative = inhibition
CCC(C#CCN1CCCCC1)(CC)OCCC#N	–	-12.9% (inactive)
CCOC(=O)c1cnc2cc(-c3ccc(C)cc3)nn2c1-c1ccccc1	20 µM (active)	–
CC(C)CCn1nnnc1C(c1ccc(F)cc1)N1CCN(C(=O)c2ccco2)CC1 (stereo not drawn)	7.94 µM (active)	–
COc1ccc(C(=O)C(OC(=O)CNC(=O)c2ccco2)c2ccccc2)cc1 (stereo not drawn)	14.1 µM (active)	–
O=S(=O)(Nc1ccc2c(c1)OCCO2)c1cccc2cccnc12	15.8 µM (active)	–
CC(=O)N1CCC2(CCN(Cc3nccs3)CC2)CC1	–	18.4% (inactive)
Cc1cc(C)n2nc(SCC(=O)N/N=C/c3ccccc3F)nc2n1	–	-29.4% (inactive)
COc1ccc2nc(SCC(=O)c3ccco3)[nH]c2c1	11.2 µM (active)	–
CCCN(CCC)CCCNC(=O)c1ccc2c(c1)N(CC)C(=O)c1ccccc1S2=O (stereo not drawn)	–	-23.9% (inactive)
COc1cc2c(cc1OC)C(C(=O)Nc1ccccn1)C(c1cccnc1)N(C)C2=O (stereo not drawn)	–	-22% [at 11.4 µM] (inactive)
COc1cccc(Cn2c(=O)c(-c3cn(C)c4ccccc34)nc3cnc(OC)nc32)c1	7.94 µM (active)	–
C#CCN1C(C)=C(C(=O)OC)[C@@H](c2cccc([N+](=O)[O-])c2)C(C(=O)OCC)=C1C	3.16 µM (active)	–
Cc1n[nH]c(=S)n1/N=C/c1ccccc1OCc1ccc(Cl)cc1	1.26 µM (active)	–
COCCNc1nc(SCc2ccccc2)nc2sc3c(c12)CCC3	12.6 µM (active)	–
CCOc1cc(CNCCc2ccc(S(N)(=O)=O)cc2)cc(Cl)c1OCc1ccccc1	0.447 µM (active)	–
Cn1c(Oc2ccccc2)c(C=O)c2ccccc21	–	9.35% (inactive)
COc1ccc2[nH]cc(CCNc3ncnc4ccc(-c5cccnc5)cc34)c2c1	1 µM (active)	–
O=C(c1ccccc1)N(Cc1ccco1)C1CCS(=O)(=O)C1 (stereo not drawn)	–	-11.5% (inactive)
CC(=O)COC(=O)CCc1nc2ccccc2[nH]c1=O	–	10.3% (inactive)
C=C[C@H](N)CCC(=O)O	inactive	–
CC1CCOC2(O1)C(=O)N(CN1CCN(c3ccccc3F)CC1)c1ccccc12 (stereo not drawn)	–	-17.6% (inactive)
CN(C)CN1CSC(=S)N(CN(C)C)C1	–	-11.6% [at 11.4 µM] (inactive)
CNCCCCCCCCSc1nc(C(C)C)ccc1C(=O)c1cccs1	2.51 µM (active)	–
CCCCOC(OCCCC)[C@H](O)CSc1ccc2ccccc2c1	5.01 µM (active)	–

SMILES	AC50	activity, negative = inhibition
N=C(N)SCc1ccc(Cl)cc1Cl (tested in a mixture with another compound)	–	-3.48% [at 11.4 µM] (inactive)
O=C1CSC2(CCN(CCCN3c4ccccc4Sc4ccc(Cl)cc43)CC2)N1	–	-14.4% [at 11.4 µM] (inactive)
CC(=O)/C(=N\N=C(N)N)c1ccccc1	–	-6.08% [at 11.4 µM] (inactive)
Oc1ccc(-c2[nH]ncc2-c2ccc(Cl)cc2)c(O)c1	0.562 µM (active)	–
CN1CCN(c2ncc3nc(-c4cccc(C#N)c4)c(=O)n(C)c3n2)CC1	inactive	–
O=C(CNC(=O)Cc1ccccc1)NCC(=O)OCc1ccccc1 (PhAc-Gly-Gly-OBn)	–	-26.1% (inactive)
CCNC(=O)C1CC(=O)OC12CCCCC2 (stereo not drawn)	–	-5.12% (inactive)
CCCCCCOC(=O)C(C#N)c1nc2ccccc2nc1N1CCN(CC)CC1 (stereo not drawn)	28.2 µM (active)	–
C=C(C)CN(CC#N)CC(=C)C	–	-17.3% [at 11.4 µM] (inactive)
COC(=O)CNC(=O)C(C)NC(=O)CNC(=O)OCc1ccccc1 (stereo not drawn) (Cbz-Gly-[ξA]-Gly-OMe)	–	-0.615% [at 2.29 µM] (inactive)
Cn1c(OCc2ccc3c(c2)OCO3)nc2c1c(=O)n(Cc1ccc(Cl)c(Cl)c1)c(=O)n2C	3.55 µM (active)	–
C=CCn1c(SCC(=O)N2CC(=O)Nc3ccccc32)nc2scc(-c3ccccc3)c2c1=O	2.82 µM (active)	–
Cc1cnc(NC(=O)CSc2ccc(Cl)cc2)s1	15.8 µM (active)	–
COC(=O)c1ccc(NC(=O)c2ccccc2)o1	–	-12.8% [at 2.29 µM] (inactive)
COc1ccc(C2CC(C(F)(F)F)n3nc(C(=O)N(C)Cc4cn(C)nc4C)c(Cl)c3N2)cc1 (stereo not drawn)	2.51 µM (active)	–
COc1ccc2[nH]cc(CCNc3ncnc4ccc(-c5ccccc5CN(C)C)cc34)c2c1	1.58 µM (active)	–
COc1ccc(-c2cc(C(F)(F)F)nc(N3CCOCC3)n2)cc1OC	15.8 µM (active)	–
S=c1[nH]nc(C2CCCCC2)n1/N=C/c1cccs1	12.6 µM (active)	–
CCOc1ccc(NC(=O)c2ccc(Br)o2)c([N+](=O)[O-])c1	–	0.495% [at 2.29 µM] (inactive)
S=C(Nc1ccccc1)N1CCCCC1	–	-4.5% (inactive)
c1ccc2c(CC3=NCCN3)cccc2c1	–	-2.7% [at 25.6 µM] (inactive)
